Screens as filed in PubChem.
Sampled rows, rich in hits. Any-hit rate of the full collection: about 3.7%.
TIM10 inh = TIM10 yeast growth inhibition | S. cerevisiae TIM10 strain growth, BacTiter-Glo luminescence, 24 h | inhibition, % at 10 µM | hit rate 1.4% among 330,000;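 active = inhibition of 40% or more at the single tested concentration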;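 also: wild-type TIM10 isogenic control strain grown at permissive 25 °C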
tim10-1 inh = inhibits growth of tim10-1 mutant yeast. S. cerevisiae tim10-1 ts strain growth, BacTiter-Glo, 24 h. inhibition, % at 20 µM. hit rate 2.2% among 330,000;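 active = inhibition of at least 40%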;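 also: mutant grown at 25 °C; 0% = DMSO wells with yeast and 100% = wells holding no yeast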
PfHsp90 yeast 2 = inhibits growth of yeast expressing Plasmodium falciparum Hsp90. S. cerevisiae expressing PfHsp90, BacTiter-Glo ATP, 48 h; yeast lacking PDR1 and PDR3 efflux regulators. inhibition, % at 9.4 µM. hit rate 0.32% among 310,000;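 active = every replicate shows inhibition above about 80%, whatever the replicate mean, limit read from the data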;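 also: 0% = DMSO neutral controls and 100% = 20 µM radicicol positive controls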
tim23-1 inh = growth inhibitors of tim23-1 mutant yeast; S. cerevisiae tim23-1 growth, BacTiter-Glo luminescence, 24 h; inhibition, % at 20 µM; hit rate 1.3% among 330,000;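 active = growth inhibition of the mutant yeast at or above 50%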;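 also: temperature-sensitive mutant grown at 25 °C; plate controls were DMSO-treated mutant yeast for no effect and medium wells lacking yeast for full effect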
NALP3 yeast inh = inhibitors of NALP3 inflammasome in yeast; hit rate 0.39% among 330,000; AID 2825; Yeast reconstituted NLRP3/ASC/caspase-1, beta-gal luminescence, 24 h; inhibition, % at 10 µM;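 active = inhibition of 50% or more; inactive = inhibition below 50%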;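 also: plate controls were induced DMSO wells for no effect and uninduced yeast grown without galactose for full effect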
tim10-1 conf = confirmation of tim10-1 mutant yeast growth inhibitors; inhibition, % at 20 µM; S. cerevisiae tim10-1 ts strain growth, BacTiter-Glo, 24 h; shares compounds with tim10-1 inh; hit rate 56% among 7,400;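 active = inhibition of yeast growth at or above a set limit in either of two repeat tests at 20 µM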;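 also: tim10-1 mutant grown at permissive 25 °C to find synthetic lethal compounds; 0% = DMSO yeast wells and 100% = medium wells without yeast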
TIM10 conf = TIM10 yeast growth inhibition, confirmed | inhibition, % at 10 µM | shares compounds with TIM10 inh | hit rate 63% among 4,600 | S. cerevisiae tim10 strain growth, BacTiter-Glo luminescence, 24 h | AID 463215;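 active = inhibition of yeast growth at or above a set limit in either of two replicates at 10 µM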;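 also: this counterscreen used the strain with wild-type TIM10; 0% = yeast with DMSO and 100% = medium wells lacking yeast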
tim23-1 confirm = confirmation of tim23-1 mutant yeast growth inhibitors; S. cerevisiae tim23-1 growth, BacTiter-Glo luminescence, 24 h; shares compounds with tim23-1 inh; inhibition, % at 20 µM; hit rate 83% among 4,400;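 active = inhibition above about 39% in either of two replicate wells at 20 µM, limit read from the data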;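 also: temperature-sensitive tim23-1 mutant grown at 25 °C; 0% = DMSO wells with yeast and 100% = medium wells without yeast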
* hit, by the source's call; u = inconclusive; x = no result given.

SMILES | TIM10 inh | tim10-1 inh | PfHsp90 yeast 2 | tim23-1 inh | NALP3 yeast inh | tim10-1 conf | TIM10 conf | tim23-1 confirm
Cc1ccc(CNC(=O)c2cn(C3CCCC3)c(=O)c3c2c2ccccc2n3C)o1 | 22 | 23 | x | 7 | 1 | x | x | x
CCCCOC(=O)c1ccc(NC(=O)c2nn(C)cc2Br)cc1 | 48* | 52* | x | 55* | 29 | 50* | 41* | 67*
COc1ccc(C)cc1N(C(=O)c1ccccc1)c1nc2ccccc2s1 | 30 | 20 | -11 | 32 | 15 | x | x | x
Cc1ccc(C(=O)/C=C/c2cc(Br)cc(Br)c2O)o1 | 38 | 53* | -5 | 65* | 35 | 50* | x | 66*
CCOC(=O)/C=C/C(=O)OCC(=O)Nc1cccc(Br)c1 | 51* | 47* | 21 | 39 | -3 | 33* | 29* | x
COc1cccc(NC(=O)CN(C)CC(=O)Nc2ccc(C)c([N+](=O)[O-])c2)c1 | -14 | -44 | 0 | -13 | 28 | x | x | x
COc1ccc(C(=O)Nc2ccccc2C(=O)N/N=C/c2ccncc2)cc1OC | 33 | 43* | 34 | 61* | 3 | 55* | x | 53*
CCSc1nncn1/N=C/c1ccc(OC)c(OC)c1 | -11 | -4 | -30 | -5 | 0 | x | x | x
COc1cc(SC)ccc1C(=O)Nc1nc2ccccc2[nH]1 | 88* | 90* | 96* | 93* | 16 | 91* | 88* | 94*
Cc1ccc(CC(=O)O/N=C(\N)c2cccc([N+](=O)[O-])c2)cc1 | 16 | 27 | -18 | 18 | 7 | x | x | x
COCCNC(=O)c1cc2c3ccccc3n(C)c2s1 | -14 | 10 | x | 8 | -7 | x | x | x
COc1ccc(C2NCCc3sccc32)cc1 (stereo not drawn) | 5 | 14 | 19 | -3 | 2 | x | x | x
CC(/C=N/n1c(-c2cc(C)[nH]n2)n[nH]c1=S)=C\c1ccccc1 | 8 | 39 | 15 | 31 | 4 | x | x | x
N/C(=N\OC(=O)c1cccc2ccccc12)c1ccc(Br)cc1 | 69* | 67* | 16 | 63* | 21 | 61* | 69* | 68*
O=C(NC1CC2CCC(C1)N2Cc1ccccc1)c1cccc(F)c1 (stereo not drawn) | -17 | -5 | -8 | 10 | 12 | x | x | x
Cc1ccsc1/C=N/Nc1nc(=O)[nH]nc1C | 43* | 52* | u | 50* | 2 | 50* | 48* | 56*
CC1(C)CC2CC(C)(CN2C(=O)COC(=O)c2ccc(NC(=O)CC#N)cc2)C1 (stereo not drawn) | 7 | 9 | x | 17 | 5 | x | x | x
Cc1ccc(NC(=S)NCCSc2ccc(Cl)cc2)cc1 | 32 | 38 | -5 | 36 | 33 | x | x | x
COc1cc(/C=C/C(=O)N2CCC=CC2=O)cc(OC)c1OC | 57* | 58* | 15 | 59* | 6 | 40* | 45* | 54*
O=C(Nc1ccc(Cl)cc1)c1ccc2c(=O)n3c(nc2c1)CCCCC3 | -1 | -6 | x | -14 | 28 | x | x | x
CCN1CCc2c(OCC(=O)N3N=C(c4cccs4)CC3c3ccc(F)cc3)cccc2C1=O (stereo not drawn) | 22 | 21 | 8 | 23 | 6 | x | x | x
COC(=O)c1cccc2c1-c1ccccc1/C2=N/O | 33 | 59* | -21 | 65* | -25 | 38* | x | 56*
O=C(/C=C/c1ccc(Cl)cc1Cl)n1cccn1 | 53* | 56* | 13 | 66* | -12 | 58* | -26 | 84*
CCOC(=O)C(=Cc1ccc(F)cc1)C(=O)OCC | 43* | 53* | x | 55* | 46 | 46* | 48* | 60*
CCOc1cccc(/C=C(\C#N)C(=O)NC2CC2)c1 | 51* | 42* | 3 | 77* | 8 | 51* | 51* | 62*
SMILES | TIM10 inh | tim10-1 inh | PfHsp90 yeast 2 | tim23-1 inh | NALP3 yeast inh | tim10-1 conf | TIM10 conf | tim23-1 confirm
Cc1ccccc1OCCN1C(=O)C(=O)c2cccc(C)c21 | 23 | 45* | 0 | 60* | 20 | 26 | x | 33
COCCCN(Cc1ccco1)C(=O)Cn1ncc2c(=O)oc3ccc(C)cc3c21 | 17 | 13 | 6 | 26 | 3 | x | x | x
Cc1ccc(-c2[nH]ncc2C(=O)c2cccc(F)c2)c(O)c1 | 5 | 33 | 0 | 30 | 6 | x | x | x
O=C(NC1CCCCCCC1)c1ccccc1O | 49* | 46* | 14 | 65* | 24 | 34* | 46* | 60*
OC1CCC(NC(=S)Nc2ccc(SC(F)F)cc2)CC1 (stereo not drawn) | 10 | 19 | 8 | 18 | 11 | x | x | x
Fc1ccc(NC(=S)Nc2cccc3ccccc23)cc1 | 24 | 43* | -6 | 52* | 21 | 27 | x | 45*
COc1cc(NC(=O)c2cc(-c3ccccc3)on2)cc(OC)c1OC | 20 | 3 | -3 | 32 | 22 | x | x | x
CC(C)c1ccc(N2C(=O)CC(Sc3ncn[nH]3)C2=O)cc1 (stereo not drawn) | 69* | 46* | -48 | 0 | 15 | 52* | 62* | x
CC(=O)c1c(O)c2cccc3c2n(c1=O)CCC3 | 17 | 41* | -2 | 54* | 18 | 30* | x | 52*
CCNC(=S)Nc1cccc(F)c1C | 22 | 5 | -5 | -3 | 4 | x | x | x
Cc1ccc(C(=O)Nc2ccc3c(c2)OCO3)cc1Cl | 15 | -2 | x | 8 | 19 | x | x | x
CCC(C(=O)O/N=C(\N)c1ccc(C)cc1)c1ccccc1 (stereo not drawn) | 64* | 69* | 13 | 54* | 1 | 61* | -15 | 68*
Cc1cc(C(=O)Nc2ccccc2C(=O)O)ccc1NC(=O)COc1ccccc1Cl | x | x | -18 | x | x | x | x | x
CN(C)c1ccc(/C=N\NC(=S)SCN2C(=O)C3CCC(C)(C2=O)C3(C)C)cc1 (stereo not drawn) | 53* | 61* | -21 | 53* | 9 | 52* | -20 | 47*
COc1ccc(/C(C)=N/NC(=S)NCc2ccco2)cc1 | 33 | 41* | -29 | 51* | 7 | 48* | x | 54*
Cc1nc(NCc2ccco2)c2c3c(sc2n1)CCC3 | -11 | 27 | -1 | 34 | 20 | x | x | x
Cc1ccc(NC(=S)NNC(=S)NC2CCCCC2)cc1 | 18 | 31 | -34 | 1 | 8 | x | x | x
CC(=O)n1cc(N(C(=O)CCl)c2ccc(Cl)cc2)c2ccccc21 | 34 | 48* | x | 64* | 26 | 46* | x | 41*
